From PubChem
In the library only some 12% were active in any assay of this set; here they are far more common.
Cycloheximide cs: counter-screen hit for Shiga toxin inhibitors, cycloheximide; 300,000 compounds, 12% hits; AID 2314; max response, %; cell reporter, cycloheximide protein synthesis inhibition counterscreen; in the data active = max response mostly above about 13%, no sharp cut-off; inactive = mostly below about 14%; note: read at 38.3 µM for the half of the compounds with a filed dose; 0% is about no effect
NS1 function inh: inhibitors of influenza NS1 protein function; Potency, µM (titrated, usually from 46.1 µM), without a hit: at the highest dose activity, positive = more growth; 270,000 compounds, 0.4% hits; note: potency is the fitted concentration of half-maximal effect; actives are rising curves; nearly all actives have a fitted effect of over 50% in size
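Compounds were scored for reversing the slow growth caused by influenza A NS1 in S. cerevisiae, measured by optical density at 600 nm. Assay medium contained 2% galactose at pH 6.0; NS1-free yeast of the same strain were the positive control.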
Shiga toxin inh: inhibitors of Shiga toxin in Vero cells; inhibition, % at 38.7 µM; 290,000 compounds, 9.2% hits; AID 2315; Vero cells, Shiga toxin protein synthesis inhibition reporter; in the data active = inhibition mostly above about 28%, no sharp cut-off; inactive = mostly below about 43%; note: 0% is about no effect
SARS PLP yeast: blocks SARS-CoV papain-like protease in a yeast assay; S. cerevisiae expressing SARS-CoV PLpro, growth rescue; Potency, µM (titrated, usually from 32.9 µM), for inactives: top-dose activity, positive = growth rescue, actives largely listed as activators; 330,000 compounds, 0.19% hits; AID 485353; note: potency is the fitted concentration of half-maximal effect; 0% is about no effect; nearly all actives have a fitted effect of over 55% in size
* hit, by the source's call; ? = inconclusive; · = no result given. Unless noted, calls come from the whole dose curve.

SMILES | Cycloheximide cs | NS1 function inh | Shiga toxin inh | SARS PLP yeast
CCN(C(=O)CCc1nnc2ccc(N3CCC4(CC3)OCCO4)nn12)c1ccccc1 | -2 | -6% | -7 | 17%
COc1ccc(C(CC(=O)O)NC(=O)c2ccco2)cc1 (centres undefined) | -3 | 2% | 3 | 9%
Clc1ccccc1Nc1nc(-c2cccnc2)cs1 | 41* | -38% | 50* | -6%
COc1ccc2cc3cc(C(=O)N4CCCCCC4)oc3nc2c1 | 41* | -15% | 72* | -23%
c1ccc(CNc2ncnc3nc[nH]c23)cc1 | 13 | 7% | 17 | 2%
COc1ccc(NC(=O)C(C)N2C(=O)C3CC=C(Cl)CC3C2=O)cc1 (centres undefined) | 2 | 16% | -2 | -5%
O=C(CCN1C(=O)C2C3C=CC(C3)C2C1=O)NC1CCCc2ccccc21 (centres undefined) | -4 | 9% | 2 | 6%
O=C(Nc1ccccc1F)Nc1ccccc1OC(F)F | 25* | -72% | 31 | -4%
Cc1cc(C(=O)CSc2cccc[n+]2[O-])c(C)n1-c1ccccc1 | 47* | -50% | 85* | -1%
O=C(CN1C(=O)NC2(CCCC2)C1=O)OCCOc1ccc(Br)cc1 | · | · | · | 1%
COc1ccc(NC(=O)/C=C/c2c(Cl)nc3ccccn23)cc1 | 20* | · | -2 | -4%
Cc1nn(CC(=O)N(C)Cc2ccccc2)c(=O)c2cccn12 | 15 | -1% | 46* | -4%
Cc1cc([N+](=O)[O-])nn1Cc1ccc(C(=O)N/N=C/c2ccc(F)cc2)cc1 | 9 | 4% | 11 | -1%
CN(C)CCCn1c(SCC(=O)Nc2nccs2)nnc1-c1ccncc1 | -2 | 5% | -4 | 2%
Cc1ccsc1C(=O)Nc1ccc(O)c(-c2nc3ccccc3s2)c1 | 18* | · | 45 | 0%
Cc1nc(-c2ccc3c(c2)OCO3)cs1 | 16* | -1% | 43* | -1%
COc1ccc(C(C)=O)c(OC(=O)c2ccc(OC)c(OC)c2)c1 | -2 | -16% | -6 | 1%
Cc1ccc(SCC(=O)NNC(=O)CNC(=O)c2ccccc2F)cc1 | · | · | · | 0%
COc1ccc(C2=NN(C(=O)c3ccccc3)C(c3ccc(OC)c(OC)c3)C2)c(O)c1 (centres undefined) | -4 | 2% | -4 | 1%
COc1cc(/C=C/C(=O)O)cc(S(=O)(=O)Nc2cccc(SC)c2)c1OC | 10 | 15% | 16 | 3%
CC(C)C(=O)Nc1ccc(-c2nc3ccccc3c(=O)o2)cc1 | -2 | 5% | -1 | 0%
CC(/C=C/c1ccco1)=N\NC(=O)c1cc(Cl)ccc1O | 27* | 0% | 91* | ?
CCOc1ccc(NC(=S)NC(=O)c2ccco2)cc1 | 62* | -64% | 85* | -4%
CCOC(=O)CN(C(=O)CSc1nnc(-c2cccc(OC)c2)o1)c1ccc(F)cc1 | 15* | -88% | 32 | ?
C/C(=N\Nc1ccc(C(F)(F)F)cn1)c1ccc(S(=O)(=O)NCc2ccco2)cc1 | 72* | ? | 121* | 3%
SMILES | Cycloheximide cs | NS1 function inh | Shiga toxin inh | SARS PLP yeast
Clc1ccc(-c2nnc(CCc3ccccc3)o2)c(Cl)c1 | 41* | -50% | 90* | -2%
Cc1noc(C)c1S(=O)(=O)Nc1ccc2c(c1)C(=O)N([C@H](C)CO)C[C@H](C)[C@@H](CN(C)S(=O)(=O)c1ccc(F)cc1)O2 | · | · | · | -4%
CC(C)c1ccc(N2C(=O)NC(=O)/C(=C/c3cnc(-c4ccccc4)nc3)C2=O)cc1 | -1 | 4% | 14 | 8%
CCOc1ccc2nc(NC(=O)CSc3nnnn3C3CCCCC3)sc2c1 | 30* | -39% | 50* | -5%
CCOC(=O)c1c(C)[nH]c(C(=O)N2CCCC(C(=O)c3ccccc3OC)C2)c1C (centres undefined) | 12* | -1% | 27 | 0%
Cc1occc1C(=O)NNC(=O)c1ccccc1Br | 12 | -5% | 28* | -20%
COCCn1nnnc1C(c1ccc(C)cc1)N1CCN(Cc2ccc3c(c2)OCO3)CC1 (centres undefined) | -4 | -4% | -14 | 3%
COc1ccccc1C(=O)Nc1sc2c(c1C#N)CCC2 | 12* | -7% | · | 0%
CC(C)N1CCC(N2CCN(CCCn3cccn3)CC2CCO)CC1 (centres undefined) | -2 | 1% | -2 | -2%
O=[n+]1cc(-c2ccccc2)n([O-])c2c1CCCCC2 | 16* | 5% | -5 | 2%
C=CCN1C(=O)/C(=C/c2ccc3c(c2)CCCN3CCC)C(=O)NC1=S | 11* | 8% | 2 | -8%
O=C(N/N=C/C(Cl)=C/c1ccccc1)c1ccccc1F | 56* | -32% | 80* | -7%
O=C(NCc1ccco1)c1nc2c(nnn2Cc2cccc(Cl)c2)c(=O)[nH]1 | -2 | 3% | -6 | -1%
NC(=O)c1ccc(NC(=O)COC(=O)c2cc3ccccc3cc2O)cc1 | · | · | · | -5%
Cc1nnc(SCC(=O)NC2CCCc3ccccc32)n1-c1ccccc1 (centres undefined) | -3 | 0% | -8 | 3%
Cc1cc(-c2nc3cccnc3s2)ccc1NS(=O)(=O)c1cccs1 | 48* | 19% | 138* | -1%
CCOc1ccccc1NC(=O)CSc1nnc(CNC(=O)c2c(F)cccc2Cl)o1 | 8 | 6% | -9 | -2%
C=CCN(CC=C)C(=O)Cn1cnc([N+](=O)[O-])n1 | -1 | 5% | -6 | -21%
CCC(=O)Nc1cccc(C(=O)/C=C/c2ccccc2)c1 | 25* | -114% | 38 | -27%
N#Cc1cn(CCOc2ccccc2F)c2ccccc12 | 18* | -44% | 65 | -26%
COc1ccc(/C(N)=C/C(=O)C(C)(C)C)cc1 | 19* | -61% | 60 | -4%
CC(C)(C)C(=O)OC/C(N)=N/OC(=O)c1ccc(Cl)c(Cl)c1 | 20* | -73% | 29 | -6%
O=S(=O)(Nc1ccccc1N1CCCCC1)c1ccc(F)cc1 | -1 | -1% | 19 | -3%
Cc1ccc(S(=O)(=O)N2CCN(S(=O)(=O)c3cccs3)CC2)cc1 | 33* | -23% | 56* | 1%
COc1cccc(/C=C/C(=O)c2ccc3c(c2)OCO3)c1OC | · | · | · | -2%
SMILES | Cycloheximide cs | NS1 function inh | Shiga toxin inh | SARS PLP yeast
O=C(CSc1nnc(-c2ccco2)n1-c1ccccc1)NCc1ccco1 | 2 | 21% | -10 | 1%
Cc1ccsc1/C=N/Nc1ncnc2nc[nH]c12 | 42* | · | 85* | 0%
COc1ccc(C(=O)Nc2ccc3ccccc3n2)cc1OC | 29* | -2% | · | -3%
CCOc1cccc(C(=O)Nc2ccc(N3CCCC3)cc2)c1 | 17* | -2% | 48 | 1%
CCCN1CCN(CCCNC(=O)CCn2nc(-c3ccccc3)ccc2=O)CC1 | -1 | · | -13 | -3%
Cn1c(SCc2ccccc2F)nnc1-c1ccccn1 | 44* | -4% | 109* | -1%
CCOC(=O)c1ccc(N/C=C/C(=O)c2ccccc2)cc1 | 43* | 4% | 54* | 1%
COC(=O)c1cc(C#N)c(SCc2ccccc2)nc1C | 9 | -5% | -21 | -5%
Cc1cc(S(=O)(=O)NCC(c2ccc3c(c2)OCO3)N2CCOCC2)ccc1F (centres undefined) | · | · | · | -9%
O=C(Nc1nc(-c2ccc(Cl)s2)cs1)c1cccs1 | 30* | -109% | 98* | -20%
CCOCC(=O)Nc1cc(C(=O)NCCc2ccccc2)ccc1Cl | 42* | 0% | 43* | -3%
CNc1ncnc2ccc(-c3c(C)noc3C)cc12 | · | · | · | -1%
O=C(OCc1cc(=O)n2ccsc2n1)c1ccc(OC(F)F)cc1 | · | · | · | -3%
CN(C)c1ccc(/C=[N+](\[O-])C(C)(C)/C=N/O)cc1 | 1 | -9% | -11 | 1%
COc1ccc(CC(=O)Nc2cccc(-c3csc(C)n3)c2)cc1 | 16 | 0% | 37 | 3%
O=S1(=O)N=C(N=Nc2c(O)[nH]c3ccccc23)c2ccccc21 | 7 | · | 14 | 1%
